# Entries with a potency or affinity are not part of this list. Records with an inconclusive call do not appear. Unmarked numbers belong to inactive results.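 Rule for the calls: active = signal loss with fitted half-maximal concentration at or below twice the top valid tested dose in every test run; inconclusive = runs disagree, flat 30 to 70% signal loss, or poor fit; inactive = all runs flat, opposite direction, or potency beyond limit.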
# Experiment: general mammalian cell viability loss – inhibitor set, cherry-pick, set 2, cytotoxicity control for miR-122 modulator project, dose response (AID 720697);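 note: 0% = median of neutral control wells and -100% = MG132 positive control wells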
# Conditions: HEK293T viability, CellTiter-Glo luminescence, 48 h; series mostly up to 26 µM; activity change, negative = cytotoxicity: at the top concentration
row,Compound,"activity change, negative = cytotoxicity"
1,Cc1ccc(-n2ncc(C(=O)Nc3cc(Cl)ccc3C)c2C2CCNCC2)cc1C,-26%
2,CN1C(=O)c2cc(NC(=O)c3cccs3)ccc2OC[C@@H]2O[C@@H](CC(=O)N3CCOCC3)CC[C@H]21,115% [at 23.5 µM]
3,N#CCc1c(C#N)c(N)nc(N2CCN(S(=O)(=O)c3ccccc3)CC2)c1C#N,23.6%
4,COc1ccc(CN2CCN(Cc3cccn3-c3ncccn3)CC2CCO)c(C)c1C (centres undefined),22.8%
5,CNC[C@H]1Oc2cc(C#CC3CCCC3)ccc2S(=O)(=O)N([C@H](C)CO)C[C@H]1C,31.7%
6,N=c1c2c(-c3ccccc3)c(-c3ccccc3)n(Cc3ccccc3)c2ncn1CCO,-63%
7,C/C=C/c1ccc([C@H]2[C@@H](CO)N(C(=O)COC)[C@H]2CNC(=O)CC)cc1,-19.9%
8,CCNC(=O)C[C@@H]1CC[C@@H]2[C@@H](COc3ccc(NC(=O)c4ccccc4)cc3C(=O)N2C)O1,80.6% [at 23.5 µM]
9,CCN(C[C@@H]1N[C@@H](CO)[C@@H]1c1ccc(C2=CCCC2)cc1)C(=O)c1cccnc1,-18.4% [at 23.5 µM]
10,O=C(NCCCN1CCCC1)c1ccc(CSCc2cccc(Cl)c2)o1,69.1%
11,Cc1ccccc1NC(=O)Nc1ccc2c(c1)C(=O)N(C)[C@@H]1CC[C@H](CC(=O)NCC3CC3)O[C@@H]1CO2,119%
12,COc1cccc(-c2csc(N3CCN(CC(=O)Nc4ccc5c(c4)OCO5)CC3)n2)c1,23.7%
13,CN1C(=O)c2cc(NC(=O)c3ccc(C(F)(F)F)cc3)ccc2OC[C@@H]2O[C@H](CC(=O)NC3Cc4ccccc4C3)CC[C@H]21,85.2%
14,CNC(=O)C[C@H]1CC[C@@H]2[C@H](COc3ccc(NC(=O)Nc4ccccc4OC)cc3C(=O)N2C)O1,52.7%
15,C[C@H]1CN([C@@H](C)CO)C(=O)c2cc(-c3ccc(C#N)cc3)cnc2O[C@H]1CN(C)C(=O)Nc1ccc(C(F)(F)F)cc1,33.3%
16,CCCC(=O)Nc1ccc2c(c1)C(=O)N(C)[C@H]1CC[C@@H](CC(=O)NCCN3CCCCC3)O[C@H]1CO2,43.1% [at 23.5 µM]
17,CCN(CC)CCNC(=O)c1ccc(NC(=O)c2cn(-c3ccc(F)cc3)nc2-c2cccc(OC)c2)cc1,-17.7% [at 6 µM]
18,OC[C@H]1[C@@H](c2ccccc2)[C@H](CNCC2CCC2)N1CC1CC1,144%
19,COc1cc(NC(=O)c2c(F)c(F)c(F)c(F)c2F)c(OC)cc1Cl,-41.5%
20,C/C=C/c1ccc2c(c1)O[C@@H](CN(C)CC1CCCC1)[C@H](C)CN([C@@H](C)CO)S2(=O)=O,109%

row,Compound,"activity change, negative = cytotoxicity"
1,CCCC(=O)Nc1ccc2c(c1)C(=O)N(C)[C@@H]1CC[C@H](CC(=O)N3CCc4ccccc4C3)O[C@H]1CO2,83.8%
2,COCC(=O)Nc1ccc2c(c1)C(=O)N(C)[C@@H]1CC[C@H](CC(=O)NC3CCCC3)O[C@H]1CO2,62.5%
3,CCN(C[C@H]1N[C@@H](CO)[C@@H]1c1ccc(C2=CCCC2)cc1)C(=O)c1cccnc1,-38.7%
4,CC(C)Oc1ccc(CNCCC2(C(C)C)CCOC(C)(C)C2)cc1 (centres undefined),76.1%
5,NS(=O)(=O)c1ccc(Nc2nc(-c3cccnc3)cs2)cc1,34% [at 6 µM]
6,C/C=C/c1ccc([C@@H]2[C@@H](CNC(=O)CC)N(Cc3ccccn3)[C@H]2CO)cc1,92%
7,CCC(=O)N1[C@H](CO)[C@H](c2ccccc2)[C@@H]1CN(CC)C(=O)c1ccccc1,138% [at 23.5 µM]
8,CCC(=O)N1[C@H](CN(C(C)C)S(C)(=O)=O)[C@@H](c2ccccc2)[C@@H]1CO,165% [at 23.5 µM]
9,C[C@@H]1CCCCO[C@@H](CN(C)CC2CCCCC2)[C@H](C)CN([C@@H](C)CO)C(=O)c2cc(NC(=O)Nc3cccc4ccccc34)ccc2O1,55.7%
10,CN1CCN(C(=O)C[C@H]2CC[C@@H]3[C@H](COc4ccc(NC(=O)c5cccs5)cc4C(=O)N3C)O2)CC1,39.4%
11,CO[C@@H]1CN(C)C(=O)c2ccc(NS(=O)(=O)c3cccc(F)c3)cc2OC[C@@H](C)NC[C@H]1C,-41.8%
12,Cc1cc(C(=O)Nc2cccc(O)c2)co1,-23.8%
13,COCC(=O)Nc1ccc2c(c1)C(=O)N(C)[C@H]1CC[C@@H](CC(=O)NC3CCCC3)O[C@H]1CO2,12.9%
14,CNC(=O)C[C@H]1CC[C@H]2[C@H](COc3ccc(NC(=O)c4cccc(OC)c4)cc3C(=O)N2C)O1,66.9%
15,C/C=C/c1ccc([C@H]2[C@@H](CO)N(C(=O)CC)[C@H]2CNC(=O)CC)cc1,107%
16,COCC(=O)Nc1ccc2c(c1)C(=O)N(C)[C@@H]1CC[C@@H](CC(=O)NCc3ccc(OC)cc3)O[C@H]1CO2,71.4%
17,C=CCNC(=S)NNC(=O)c1cccn(Cc2ccc(Cl)c(Cl)c2)c1=O,5.3%
18,CC(=O)Nc1ccc2c(c1)C(=O)N(C)[C@H]1CC[C@H](CC(=O)NC3CCCCC3)O[C@@H]1CO2,121%
19,c1cnc(N2CCN(Cc3c[nH]c4ccccc34)CC2)nc1,6.09%

# Reference: PubChem BioAssay AID720697 (Broad Institute, 2013)
